Screening data as filed in PubChem.
Tgondii IFNg = T. gondii growth inhibition under IFN-gamma | Toxoplasma gondii growth in IFN-gamma-treated host cells; hits give low values | activity change, negative = inhibition, % (test concentration not listed) | actives 3.8% (n = 69,000); in the data active = activity change below about -70%, passing the limit was not always enough;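 also: host cells are HeLa cells infected with Toxoplasma gondii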
Numbers stand for hits; ! = a repeat was not active. Shown is part of a subset that was picked to be rich in hits.

Screening COc1ccccc1-c1nc(C)c(-c2ccc(SCc3c(F)cccc3Cl)nn2)s1 returned Tgondii IFNg inactive.
Cc1cccc(NC(=O)C(=O)NCCc2sc(-c3cccc(F)c3)nc2C)c1 was read as Tgondii IFNg inactive.
`C1=C(CCNc2nc(-c3nnc(-c4ccccc4)o3)nc3ccccc23)CCCC1` gave Tgondii IFNg -98.6.
Screening Cc1ccccc1CC(=O)Nc1ccc(-c2nc(Cn3cccn3)c(C)o2)cc1 returned Tgondii IFNg inactive.
`Cc1cc(CC(C)NC(=O)c2cc(COc3cccc(F)c3)[nH]n2)n[nH]1` (centres undefined) gave Tgondii IFNg inactive.
C=C1C2(C(=O)N(Cc3cccnc3)Cc3ccccc3OC)CCC(C2)C1(C)C (centres undefined) was read as Tgondii IFNg inactive.
For CSc1ccc2c(c1)N(CCC1CCCCN1C)c1ccccc1S2 (centres undefined) the results were Tgondii IFNg -95.3!.
Screening O=C1CCCN1CC1CN(C(=O)c2ccccn2)Cc2nccn2C1 (centres undefined) returned Tgondii IFNg -98.
`O=C(OCC(O)CNC12CC3CC(CC(C3)C1)C2)C12CC3CC(CC(C3)C1)C2` (centres undefined) gave Tgondii IFNg -89.
Screening Cc1cc(-c2nn(C)c(Cl)c2C2NCCc3[nH]cnc32)no1 (centres undefined) returned Tgondii IFNg inactive.
For Cc1[nH]cnc1-c1nccn1-c1ccc(-c2ccn[nH]2)cc1 the results were Tgondii IFNg inactive.
For CC(C)(C)c1cc(-c2csc(-c3ccc(Cl)cc3)n2)cc(C(C)(C)C)c1O the results were Tgondii IFNg inactive.
CC[C@@H](NC(=O)N[C@H]1C[C@H]2C(=O)NCC(=O)N2C1)c1ccccc1 was read as Tgondii IFNg inactive.
Brc1ccc2c(c1)C1C=CCC1C(C1CC=CCC1)N2 (centres undefined) was read as Tgondii IFNg inactive.
Screening Cc1ccc(NC(=O)CN2CCN(Cc3ccccc3)CC2)cc1Cl returned Tgondii IFNg inactive.
Screening Cc1ccc2c(c1)c(=O)c(C(=O)NC1CCN(Cc3ccccn3)CC1)cn2C returned Tgondii IFNg inactive.
Cc1cccc(-c2nnc(-c3nc(NC4CCS(=O)(=O)C4)c4ccccc4n3)o2)c1 (centres undefined) was read as Tgondii IFNg -96.
Screening C=CCO[C@H]1CN(C(=O)c2cccc(C#N)c2)[C@H]2COC[C@@H]12 returned Tgondii IFNg inactive.
`Cc1cccc(C)c1NC(=O)c1nnn(Cc2nc(-c3ccc(Cl)cc3)oc2C)c1C` gave Tgondii IFNg -122.
For CC1CCN(c2ncnc3c2cnn3CC(=O)NC2CCN(Cc3ccccc3)CC2)CC1 the results were Tgondii IFNg inactive.
`CN(C)CCN(Cc1cccnc1)Cc1cncn1Cc1ccccc1` gave Tgondii IFNg inactive.
For O=C(Nc1ccccc1Cl)c1nc(Nc2ccccc2)c2ccccc2n1 the results were Tgondii IFNg inactive.
CC[C@@H](Cn1ncc2ccccc2c1=O)NC(=O)C(C)c1nn(CC)c(=O)c2ccccc12 (some centres undefined) was read as Tgondii IFNg inactive.
CCN1c2cc(C)ccc2-n2cccc2C12CCN(S(=O)(=O)c1ccc3c(c1)oc(=O)n3C)CC2 was read as Tgondii IFNg inactive.
For Cc1oc(-c2ccc(NC(=O)C3CCCC3)cc2)nc1Cn1cccn1 the results were Tgondii IFNg inactive.
For CCN(CC)CCN1C[C@@H](C(=O)NCc2ccco2)C[C@@H]2OCC[C@@H]21 the results were Tgondii IFNg inactive.
Cn1c(SCC(=O)c2ccc3c(c2)OCCO3)nnc1-c1ccc2ccccc2c1 was read as Tgondii IFNg -95.
Cc1ccc(CN2CCc3nc(N4CCCC4)nc(C)c3C2)cc1 was read as Tgondii IFNg inactive.
Screening COc1ccccc1-c1ccc2c(c1)O[C@H](CN(C)CC1CCOCC1)[C@@H](C)CN([C@@H](C)CO)S2(=O)=O returned Tgondii IFNg inactive.
Screening Cc1ccc2cccc(NS(=O)(=O)c3cn(C)nc3C)c2n1 returned Tgondii IFNg inactive.
`Cn1c(CCC(=O)N2CCNCC2C(=O)NC2CC2)nc2cccnc21` (centres undefined) gave Tgondii IFNg inactive.
For Cc1cnc(N2CCc3onc(C(=O)NC(C)C)c3C2)nc1 the results were Tgondii IFNg inactive.
Screening O=C(C1CC2C=CC1O2)N1CCCC(c2cc(C(F)F)n3ncnc3n2)C1 (centres undefined) returned Tgondii IFNg inactive.
`COc1cccc(CNC(=O)c2c(O)c3cccnc3n(-c3cccc(F)c3)c2=O)c1` gave Tgondii IFNg -98.
Screening Cc1ccc(-c2nnc(-c3nc(NCc4ccc(F)cc4)c4ccccc4n3)o2)cc1 returned Tgondii IFNg inactive.
Screening c1cncc(-c2nc3c(c(N4CCCC(Cn5ccnc5)C4)n2)CNC3)c1 (centres undefined) returned Tgondii IFNg inactive.
For Cc1cccc(C)c1NC(=O)c1nnn(Cc2nc(-c3cccc(Cl)c3)oc2C)c1C the results were Tgondii IFNg inactive.
For OC(COCc1ccccc1)CN1CCNCC1 (centres undefined) the results were Tgondii IFNg inactive.
Screening C#C[C@]1(O)CCC2C3CCc4cc(OC5CCCC5)ccc4C3CC[C@@]21C (some centres undefined) returned Tgondii IFNg inactive.
`CC(C)CN1CC2(CCN(S(=O)(=O)c3cccs3)CC2)C2(CCN(C)C2=O)C1` (centres undefined) gave Tgondii IFNg inactive.
For COC(=O)c1cccc(-n2nnnc2SCC(=O)Nc2ccc(F)cc2)c1 the results were Tgondii IFNg inactive.
O=C(NCc1cccnc1-n1ccnc1)c1cnc2ccccn12 was read as Tgondii IFNg inactive.
Screening CN1CCN(C(=O)c2ccnc(-c3cccc4cnccc34)c2)CC1 returned Tgondii IFNg inactive.
Cc1ccc(CN2CCCC3(COCCN(c4cnccn4)C3)C2)s1 (centres undefined) was read as Tgondii IFNg -94.
For CC1=C(C(=O)Nc2ccc(Cl)c(Cl)c2)C2(CCN(Cc3ccccc3)CC2)OC1=O the results were Tgondii IFNg -92.5.
`Cc1nc(CCN)cc(N2CCCC2c2nonc2C)n1` (centres undefined) gave Tgondii IFNg inactive.
Cc1nc(NCC2CC2)nc2c1COCC21CCN(c2ncc(F)cn2)C1 (centres undefined) was read as Tgondii IFNg inactive.
COc1cccc(C(=O)NCCC(=O)Nc2cnc3n2CCCC3)c1 was read as Tgondii IFNg inactive.
Screening Cc1cnn(Cc2nc(-c3ccc(NC(=O)c4cc(F)cc(F)c4)cc3)oc2C)c1 returned Tgondii IFNg inactive.
`CC1NC(=O)COC12CCN(C(=O)c1cccs1)CC2` (centres undefined) gave Tgondii IFNg inactive.
`COc1ccccc1C(=O)NCCc1csc(-c2cccc(F)c2)n1` gave Tgondii IFNg -77.9.
For Cc1oc(-c2ccc(Cl)cc2)nc1CSc1nc2c(=O)[nH]cnc2n1-c1ccccc1 the results were Tgondii IFNg inactive.
`c1ccc2c(N3CCN(Cc4cccc5nccnc45)CC3)ncnc2c1` gave Tgondii IFNg inactive.
Screening Clc1ccc(Sc2nc3ccccc3nc2Sc2ccc(Cl)cc2)cc1 returned Tgondii IFNg inactive.
CC(C)c1nccn1C(C)C(=O)NCCc1c[nH]c2ccccc12 (centres undefined) was read as Tgondii IFNg inactive.
Cc1cc(C)cc(C(=O)N2CCc3c(CNc4ncccn4)nn(C)c3C2)c1 was read as Tgondii IFNg inactive.
